Sampled rows, rich in hits. Any-hit rate of the full collection: about 1.3%.
Giardia FBPA inh-1 – blocks Giardia fructose-bisphosphate aldolase activity; A8B2U2; purified Giardia FBPA; Potency, µM (doses to about 59.6 µM), inactives show at the highest dose activity, negative = inhibition, most hits filed as inhibitors; actives 0.71% (n = 290,000); AID 2451; also: nearly all actives have a fitted effect of over 55% in size
Target sequence (A8B2U2 whole entry, looked up): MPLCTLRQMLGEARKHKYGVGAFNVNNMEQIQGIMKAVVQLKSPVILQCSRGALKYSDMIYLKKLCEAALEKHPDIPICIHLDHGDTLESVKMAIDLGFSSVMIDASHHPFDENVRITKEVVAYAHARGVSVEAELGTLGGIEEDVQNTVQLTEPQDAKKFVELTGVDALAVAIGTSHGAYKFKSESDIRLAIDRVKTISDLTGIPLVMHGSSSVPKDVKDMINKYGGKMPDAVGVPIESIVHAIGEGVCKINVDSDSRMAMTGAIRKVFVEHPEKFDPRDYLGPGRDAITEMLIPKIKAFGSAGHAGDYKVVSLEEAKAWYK
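Giardia FBPA (40 nM reagent) was preincubated 10 min at RT with compound (up to 57.5 uM final), then substrate plus GAPDH/TPI/NAD/arsenate coupling system with diaphorase/resazurin was added; resorufin fluorescence (525/598 nm) was read after 20 min.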
AmpC inh detg – blocks E. coli AmpC beta-lactamase in detergent assay; actives 0.041% (n = 370,000); Potency, µM (top dose mostly 114 µM), inactives show at the top dose activity change, negative = inhibition, hits mostly inhibitors; AmpC hydrolysis of nitrocefin, absorbance 480 nm, 0.01% Triton;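 also: 0% = no-compound wells and -100% = no-enzyme wells; nearly all actives have a fitted effect of over 25% in size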
Target sequence (P00811 whole entry, looked up): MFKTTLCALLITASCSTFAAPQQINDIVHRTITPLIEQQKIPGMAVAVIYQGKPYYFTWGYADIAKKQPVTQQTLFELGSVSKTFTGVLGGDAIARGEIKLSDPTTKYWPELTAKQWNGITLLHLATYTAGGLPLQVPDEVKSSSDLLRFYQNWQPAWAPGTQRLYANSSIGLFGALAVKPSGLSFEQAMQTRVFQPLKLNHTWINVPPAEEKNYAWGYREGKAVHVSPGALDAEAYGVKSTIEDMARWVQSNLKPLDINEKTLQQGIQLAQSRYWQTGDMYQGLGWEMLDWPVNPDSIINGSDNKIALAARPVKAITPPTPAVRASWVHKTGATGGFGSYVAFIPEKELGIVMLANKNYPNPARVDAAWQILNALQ
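AmpC (5.3 nM in the dispensed reagent) in 20 mM phosphate pH 7.0 with 0.01% (detergent screen) or 0.0001% Triton X-100 was preincubated with compounds for 15 min at room temperature. Nitrocefin was then added from an 800 uM solution, and hydrolysis was followed at 480 nm.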
LmPK inh – inhibitors of Leishmania mexicana pyruvate kinase; actives 0.37% (n = 290,000); purified LmPK, Kinase-Glo ATP luminescence, 1 h; Potency, µM (doses to about 57.5 µM), for inactives: at the top dose activity change, negative = inhibition, usual class: inhibitors
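Pyruvate kinase activity monitored as ATP production (luciferase luminescence). Conditions: 0.1 nM enzyme, 0.5 mM PEP, 0.1 mM ADP, 1 h, RT; normalized against uninhibited and no-enzyme wells.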
AmpC no deterg – inhibitors of E. coli AmpC beta-lactamase without detergent. P00811. AmpC nitrocefin hydrolysis, absorbance 480 nm, 0.0001% Triton. Potency, µM (titrated, usually from 57.1 µM), for the others: at the highest dose activity change, negative = inhibition, most hits filed as inhibitors. actives 0.52% (n = 330,000). AID 485341;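 also: plate controls were no compound for no effect and no enzyme for full effect; nearly all actives have a fitted effect of over 20% in size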
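20 mM phosphate pH 7.0 + 0.01% (detergent screen) or 0.0001% Triton X-100; 5.3 nM AmpC reagent; cpd preinc 15 min RT; nitrocefin (800 uM stock) to start; A480 q20 s × 4 min; Activity was normalised to no-enzyme and no-compound control wells.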
AMA1-RON2 inh – AMA1-RON2 (P. falciparum) interaction inhibition; AID 720542; Potency, µM (series often up to 58.2 µM), for the others: at the top dose activity change, negative = inhibition, most hits filed as inhibitors; actives 0.2% (n = 360,000); AlphaScreen AMA1-biotinylated RON2 peptide binding;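 also: 0% = vehicle wells and -100% = peptide control; nearly all actives have a fitted effect of over 45% in size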
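AMA1 (3D7) with his tag at 25 nM final met compounds first, then biotinylated RON2 peptide at 25 nM; detection used donor plus acceptor beads, 10 µg/mL apiece, read by AlphaScreen after 30 min at room temperature.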
Giardia growth – Giardia lamblia growth inhibition; Potency, µM (top dose mostly 57.5 µM), inactives show top-dose activity change, negative = inhibition, usual class: inhibitors; actives 5% (n = 1,500); shares compounds with Giardia FBPA inh-1; Giardia lamblia trophozoite growth inhibition; AID 2785;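 also: trophozoites exposed to compound for 48 h at 37 °C; nearly all actives have a fitted effect of over 70% in size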
Mammal cell tox – mammalian cytotoxicity of Giardia aldolase inhibitor hits; shares compounds with Giardia FBPA inh-1; mammalian cell viability counter-screen, qHTS; Potency, µM (doses to about 57.5 µM), for the others: at the top dose viability change, negative = toxicity, most hits filed as inhibitors; actives 4% (n = 1,500);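 also: Chinese hamster ovary cells used as mammalian cytotoxicity surrogate; viability measured as cellular ATP by luminescence; compound exposure lasted 48 h before reading; nearly all actives have a fitted effect of over 60% in size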
Giardia FBPA inh-2 – confirmation of Giardia fructose-bisphosphate aldolase inhibitors; shares compounds with Giardia FBPA inh-1; purified Giardia aldolase enzyme activity, qHTS; Potency, µM (doses to about 57.5 µM), for the others: at the highest dose activity change, negative = inhibition, actives largely listed as inhibitors; actives 5% (n = 1,500); also: nearly all actives have a fitted effect of over 45% in size
Rabbit FBPA inh – selectivity test for Giardia aldolase inhibitors: rabbit aldolase | shares compounds with Giardia FBPA inh-1 | Potency, µM (titrated, usually from 57.5 µM), for inactives: top-dose activity, negative = inhibition, most hits filed as inhibitors | actives 4% (n = 1,500) | Rabbit muscle FBPA enzyme inhibition, selectivity counter-screen; also: nearly all actives have a fitted effect of over 60% in size
GAPDH counter – counter-screen for Giardia aldolase inhibitors: GAPDH coupling enzyme. GAPDH coupling enzyme counterscreen, biochemical, qHTS. shares compounds with Giardia FBPA inh-1. actives 6% (n = 1,500). AID 2795. Potency, µM (doses to about 57.5 µM), for the others: top-dose activity change, negative = inhibition, usual class: inhibitors; also: nearly all actives have a fitted effect of over 55% in size
An asterisk follows results filed as active; ? = inconclusive; nt = no result shown; [ ] = another dose, or the depositor's remark. Calls follow the shape of the dose curve; as a rule, active = well fitted curve in the direction sought with a large enough effect; inconclusive = small, poorly fitted or top-dose-only effect, or another doubt; inactive = no such curve, though single readings can be large; an effect the other way counts as inactive or inconclusive. Unless noted, % is scaled to controls: 0 for no effect and ±100 for the full control effect; potency is read from the fitted curve at half-maximal effect.

SMILES | Giardia FBPA inh-1 | AmpC inh detg | LmPK inh | AmpC no deterg | AMA1-RON2 inh | Giardia growth | Mammal cell tox | Giardia FBPA inh-2 | Rabbit FBPA inh | GAPDH counter
CCN(CC)c1ccc2c(C)c(Cl)c(=O)oc2c1 | 18µM* | -3% | -12% | 3% | 191% | -3% | -1% | -1% | 9% | -2%
COc1ccc(NC(=O)CSc2nc(N)c3cc4c(nc3n2)CCCC4)c(OC)c1 | 3% | 1% | -1% | -39% | 19% | nt | nt | nt | nt | nt
COc1cc(CN2CCN(C(=O)CC(C)C)CC2)cc(OC)c1O | 16µM* | -18% | -8% | 6% | -21% | ? | -19% | 4µM* | ? | -7%
C=CCN=c1scc(C)n1/N=C/c1ccc(O)c(O)c1 | 22µM* | -13% | 0% | -29%[11.4 µM] | -4% | 8% | -19% | -25% | -29% | -18%
Fc1cccc(NC(=S)N2CCc3ccccc32)c1 | nt | 2% | -1% | -35% | -19% | nt | nt | nt | nt | nt
O=C(C(=O)N1CCCN(Cc2ccc(F)cc2)CC1)c1ccccc1 | nt | nt | nt | nt | -14% | nt | nt | nt | nt | nt
C[C@@H]1CN([C@H](C)CO)C(=O)CCCn2cc(nn2)CO[C@H]1CN(C)S(=O)(=O)c1ccccc1C#N | nt | nt | nt | nt | 20% | nt | nt | nt | nt | nt
Cc1cc(C)cc(Cn2cc(CN3CC(N4CCSCC4)CS3(=O)=O)nn2)c1 (configuration not stated) | nt | nt | nt | nt | 15% | nt | nt | nt | nt | nt
O=C(CSc1cccc[n+]1[O-])CSc1cccc[n+]1[O-] | 16µM* | -2% | 2% | -8% | 32% | -1%[10.4 µM] | 10µM* | -1% | 15% | 3%
O=C(Nc1ccccc1C(=O)O)/C(=C/c1ccc([N+](=O)[O-])cc1)NC(=O)c1ccc(Br)o1 | 18µM* | 8% | 2% | -8% | 4% | 73% | 4% | -21% | -24% | -20%
COc1cccc(CCc2nnc(CCC(=O)N3CCN(Cc4ccccn4)CC3)o2)c1 | 5.6µM* | 12% | -1% | 76% | 36% | -1%[38.3 µM] | -7% | -6% | 4% | 2%
CSc1ccc(/C=N\Nc2nncn2N)cc1 | ? | 0% | -6% | -25% | 54% | 14%[38.3 µM] | -9% | 2.3µM* | 6.5µM* | 3.3µM*
Cc1ccc(/C=N/NC(=O)c2ccco2)cc1 | -3% | -8% | ? | -9% | 20% | nt | nt | nt | nt | nt
COc1ccc(C(=O)N/N=C/c2ccccn2)cc1OC | 16µM* | -1% | -3% | -23% | 82% | -14% | -4% | 1% | 0% | 1%
CC(C)Cn1c(N)c(C(=O)COC(=O)Cc2cccc(C(F)(F)F)c2)c(=O)n(C)c1=O | nt | 2% | nt | 113% | -4% | nt | nt | nt | nt | nt
CCCCn1c(NS(=O)(=O)c2ccc(C)cc2)c(S(=O)(=O)c2ccccc2)c2nc3ccccc3nc21 | ? | -8% | 5% | -13% | -1% | nt | nt | nt | nt | nt
C1=CCC(CN2CCN(C3CCCCCC3)CC2)CC1 (configuration not stated) | 14µM* | ? | -9% | -22% | 5% | -10% | 6% | 1% | -2% | 0%
COc1ccc(Br)cc1CN(C)CC(=O)NCc1ccc(F)cc1 | 14µM* | -9% | -8% | 55% | ? | -15%[10.4 µM] | -4% | 2% | 1% | 14%
COC(=O)c1ccccc1-c1ccc(/C=N/NC(N)=O)o1 | -8% | 6% | -4% | -12% | -23% | nt | nt | nt | nt | nt
O=c1c2cn[nH]c2[nH]c(=S)n1-c1ccccc1Cl | 25µM* | 1% | -4% | -25% | 33% | 28% | 17% | 7% | 2% | 13%
C=CCOC(/C=C/c1ccccc1)C[Si](C)(C)C (configuration not stated) | 0% | nt | nt | nt | nt | nt | nt | nt | nt | nt
O=C(Nc1ccc(Br)cc1)c1cccc(-n2cnnn2)c1 | 6% | -3% | -5% | -7% | 12% | nt | nt | nt | nt | nt
COc1cccc(NC(=O)CN(C)CC(=O)Nc2ccc(C)cc2Cl)c1 | 14µM* | -14% | -1% | 15%[11.4 µM] | 2% | -27% | 16% | -2% | 5% | 6%
COc1cc2cc(CN(CCc3ccccc3C)C(=S)NCCCN(C)C)c(=O)[nH]c2cc1OC | 9% | 0% | 4% | 111% | -2% | nt | nt | nt | nt | nt
CC(C)(C)c1cc(C(=O)N/N=C/c2ccncc2)n[nH]1 | nt | 4% | -12% | 3% | 21% | nt | nt | nt | nt | nt
SMILES | Giardia FBPA inh-1 | AmpC inh detg | LmPK inh | AmpC no deterg | AMA1-RON2 inh | Giardia growth | Mammal cell tox | Giardia FBPA inh-2 | Rabbit FBPA inh | GAPDH counter
Cc1ccc(C)c(N(C)S(=O)(=O)c2ccc3[nH]cc(C(=O)NC4CCCC4)c(=O)c3c2)c1 | nt | 10% | nt | nt | nt | nt | nt | nt | nt | nt
Cc1ccc(N(CC(=O)Nc2cccc(F)c2)S(=O)(=O)c2cccs2)cc1 | nt | 0% | nt | nt | nt | nt | nt | nt | nt | nt
CC(=O)c1cccc(NC(=S)N2CCc3ccccc32)c1 | 25µM* | 13% | -8% | -35% | 53% | 27% | 0% | 4% | 1% | 16%
O=C(N/N=C/c1ccccn1)c1ccco1 | 20µM* | -8% | 1% | -15% | 50% | -13% | -1% | -2% | -3% | -5%
Cc1cc(C)c2nc(-c3ccccn3)cc(C(=O)NCCc3ccc(S(N)(=O)=O)cc3)c2c1 | 18µM* | 1% | 9% | -30% | -24% | 3%[10.4 µM] | -1% | -1% | 3% | 15%
Cc1nc(NC(=O)CN2CC(C)OC(C)C2)sc1C(=O)N(C)C (configuration not stated) | 11µM* | -9% | -4% | -13% | 15% | 15% | 1% | 7% | 8% | 9%
O=C(N/N=C\c1ccccn1)c1ccccc1O | 16µM* | -7% | -7% | -32% | 64% | -23% | ? | -4% | -4% | -7%
CC(=O)Oc1ccc(Oc2ccc(-c3noc(C)n3)cc2)cc1 | -10% | -4% | -6% | -5% | 2% | nt | nt | nt | nt | nt
O=c1[nH]c2ccccc2nc1NCc1ccccc1 | -4% | ? | -9% | -11% | 3% | nt | nt | nt | nt | nt

Bioassay records: PubChem BioAssay, National Center for Advancing Translational Sciences (NCATS)
